# In PubChem BioAssay (NCI):
# Compounds without any hit were thinned out: in the full panel of roughly 79,000, 15% have a hit. Activity calls are given as the source filed them. No stated cut-off is given here; in the data, active means growth inhibition above about 70%; inactive means the rest.
# Experiments:
# [1] = NCI Yeast Anticancer Drug Screen. Data for the rad50 strain (AID 155);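 further: 0% = growth of vehicle-only cultures of the same strain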; conditions: S. cerevisiae rad50 strain growth inhibition; at 50.0 µM; active compounds read high
# How it was run: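 Compounds were tested on a yeast strain with an engineered DNA damage repair alteration; the reported value is growth inhibition normalised to vehicle treatment.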
# [2] = NCI Yeast Anticancer Drug Screen. Data for the mec2-1 strain (AID 157); conditions: S. cerevisiae mec2-1 strain, at 50.0 µM, active compounds read high
# How it was run: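 Mutant yeast (mec2-1) grown with compound; growth inhibition relative to vehicle control reported.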
# [3] = NCI Yeast Anticancer Drug Screen. Data for the sgs1 mgt1 strain (AID 161);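 further: 0% = growth of cultures given vehicle only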; conditions: S. cerevisiae sgs1 mgt1 strain, at 50.0 µM, active compounds read high
# How it was run: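 Percent growth inhibition was derived by comparing compound-exposed mutant yeast with vehicle-exposed cultures. The strain carries alterations in DNA damage repair.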
# [4] = NCI Yeast Anticancer Drug Screen. Data for the cln2 rad14 strain (AID 165);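 further: 0% = growth equal to vehicle treated cultures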; conditions: S. cerevisiae cln2 rad14 strain, at 50.0 µM, active compounds read high
# How it was run: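 Readout is yeast growth inhibition versus vehicle-treated controls, using a strain with cln2 and rad14 alterations exposed to compound.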
# [5] = NCI Yeast Anticancer Drug Screen. Data for the bub3 strain (AID 167); conditions: S. cerevisiae bub3 mutant strain, at 50.0 µM, active compounds read high
# How it was run: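 Growth of a checkpoint-deficient yeast mutant is measured after compound exposure. Values represent inhibition relative to vehicle.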
# [6] = NCI Yeast Anticancer Drug Screen. Data for the mlh1 rad18 strain (AID 175); conditions: S. cerevisiae mlh1 rad18 strain growth inhibition; at 50.0 µM; active compounds read high
# How it was run: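 Genetically defined yeast (DNA repair-deficient) exposed to compounds; growth inhibition determined relative to vehicle.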
Compound,growth inhibition [1],growth inhibition [2],growth inhibition [3],growth inhibition [4],growth inhibition [5],growth inhibition [6]
CCC1(C)N=C(N)Nc2nc3cc(C)c(C)cc3n21 (configuration not stated),15.2% (inactive),17.7% (inactive),25.1% (inactive),7.05% (inactive),19.9% (inactive),21.4% (inactive)
COc1ccc(CC(N)C(=O)N(C)C2C(CO)OC(n3cnc4c(N(C)C)ncnc43)C2O)cc1 (configuration not stated),5.3% (inactive),-10.8% (inactive),-8.7% (inactive),-25.7% (inactive),2.3% (inactive),-7.45% (inactive)
CC(Oc1ccc2c(-c3ccc(Cl)cc3)cc(=O)oc2c1)C(=O)O (configuration not stated),-15.9% (inactive),-4.15% (inactive),13.6% (inactive),19.1% (inactive),-7.15% (inactive),32.9% (inactive)
COc1ccc(COCc2ccc(OC)cc2)cc1,4.55% (inactive),-10.6% (inactive),8.7% (inactive),-66.5% (inactive),13.8% (inactive),12.7% (inactive)
NC(=O)c1cc2c(c3c1CCCC3)CCCC2,4.2% (inactive),-6.6% (inactive),-3.55% (inactive),-52% (inactive),-13.9% (inactive),-2.3% (inactive)
COc1ccccc1NC1Oc2cc3c(cc2C(c2cc(OC)c(OC)c(OC)c2)C1C)OCO3 (configuration not stated),-16.4% (inactive),-26.1% (inactive),-1.25% (inactive),-0.85% (inactive),-2.8% (inactive),-5.35% (inactive)
CCOC(=O)c1[nH]c(C(=O)O)c(C(=O)OCC)c1C,7.3% (inactive),3.7% (inactive),4.85% (inactive),-12.8% (inactive),-5.3% (inactive),-10.1% (inactive)
COC(=O)c1c2c(cc3c1CC1(Cc4cc5c(c(C(C)=O)c4C1)CCC5)C3)CCC2 (configuration not stated),-34.1% (inactive),-15.5% (inactive),-63.8% (inactive),-4.1% (inactive),-20.7% (inactive),-41.5% (inactive)
CC(C)CC(O)C(C)C (configuration not stated),-18.3% (inactive),-15.8% (inactive),0.15% (inactive),31.3% (inactive),-6.8% (inactive),1.35% (inactive)
N[C@@H](CCC(=O)NC(Cc1ccccc1)C(=O)NCP(=O)(O)O)C(=O)O (some centres not stated),-60.9% (inactive),-17.9% (inactive),-45.9% (inactive),-1.75% (inactive),-10.5% (inactive),-55.4% (inactive)
CCC(CC)C(=O)NC(O)C(Cl)(Cl)C(C)Cl (configuration not stated),3.8% (inactive),27.1% (inactive),0.55% (inactive),20.3% (inactive),6.65% (inactive),14.6% (inactive)
CCOC1C=CCCO1 (configuration not stated),20% (inactive),-2.7% (inactive),8.65% (inactive),-6.55% (inactive),-7.2% (inactive),5.65% (inactive)
CCOC(OCC)c1ccccc1OC,1.85% (inactive),1.05% (inactive),4.95% (inactive),-15.1% (inactive),3.6% (inactive),-1.1% (inactive)
C=C1C(=O)OC2CC3(C)C=CC(=O)C(=C)C3CC12 (configuration not stated),6.75% (inactive),20.6% (inactive),34.4% (inactive),39.9% (inactive),26.8% (inactive),23.4% (inactive)
CCC[CH2][Sn]([CH2]CCC)([O]C(=O)c1nccnc1N)[O]C(=O)c1nccnc1N,92.2% (active),92.5% (active),93% (active),92.2% (active),90.3% (active),88.2% (active)
COc1ccc(C2c3cc4c(cc3OC(NNS(=O)(=O)c3ccc(C)cc3)C2C)OCO4)cc1 (configuration not stated),-22.4% (inactive),12.9% (inactive),9.55% (inactive),4.4% (inactive),-5.1% (inactive),34.2% (inactive)
C=CCOc1ccc(C2C(C(=O)OC)C(=O)CC(O)(c3ccccc3)C2C(=O)OC)cc1OC (configuration not stated),-63.2% (inactive),-24.6% (inactive),-14.9% (inactive),-13.2% (inactive),-0.9% (inactive),-19.7% (inactive)
C=C(C/C(=C/S(C)=O)c1ccccc1)c1ccccc1 (configuration not stated),43.9% (inactive),12.3% (inactive),18.7% (inactive),29.6% (inactive),20.9% (inactive),34.4% (inactive)
COc1cc2c(cc1OC)[C@H]1C(COC(=O)Nc3ccccc3)CN1CC2 (some centres not stated),-28.9% (inactive),-0.7% (inactive),-42.7% (inactive),-9.75% (inactive),-30.6% (inactive),-49.1% (inactive)

Compound,growth inhibition [1],growth inhibition [2],growth inhibition [3],growth inhibition [4],growth inhibition [5],growth inhibition [6]
O=C1CCCCCCCCCCOCCCCO1,-2.4% (inactive),2.9% (inactive),14.8% (inactive),24.1% (inactive),27.7% (inactive),-13.4% (inactive)
CC(=O)CC(OC(C)=O)C1=CCC2C(CC1C)OC(=O)C2C (configuration not stated),45.8% (inactive),9.8% (inactive),-22.6% (inactive),-0.65% (inactive),-36.5% (inactive),-56.6% (inactive)
CC12CCC(c3cn[nH]c31)C2(C)C (configuration not stated),16.1% (inactive),20.8% (inactive),19.9% (inactive),-6.6% (inactive),-0.35% (inactive),0.7% (inactive)
Cc1nc2c(cc1C(=O)N/N=C/c1ccc([N+](=O)[O-])cc1)c(=O)n(C)c(=O)n2C,-33.4% (inactive),-21.8% (inactive),-11.9% (inactive),-5.75% (inactive),-50.9% (inactive),18.1% (inactive)
Cc1ccc(N=NNc2ccccc2)cc1,-7.7% (inactive),-8.05% (inactive),-7.65% (inactive),-13.9% (inactive),-11.3% (inactive),-7.6% (inactive)
CC(OC(=O)CC(c1ccccc1)N1CCCCC1)c1ccccc1 (configuration not stated),64.7% (inactive),1.3% (inactive),41.1% (inactive),5.3% (inactive),57.5% (inactive),33.9% (inactive)
O=C1c2ccccc2C2(c3ccccc3)C=NNC12c1ccccc1 (configuration not stated),21.5% (inactive),6.9% (inactive),18.2% (inactive),4.4% (inactive),55.5% (inactive),25.1% (inactive)
CC(=O)N1C(=O)NC(=O)C1(C)c1cccs1 (configuration not stated),23.2% (inactive),-8.9% (inactive),2.9% (inactive),-75.1% (inactive),2% (inactive),1.2% (inactive)
O=[N+]([O-])C(/C=C(\Cl)[N+](=O)[O-])=C(N1CCOCC1)N1CCOCC1,-4.7% (inactive),-1.2% (inactive),24.9% (inactive),-9.5% (inactive),13.9% (inactive),5.45% (inactive)
CN(C)CCNC(=O)c1cccc(C(C)(C)C)c1[N+](=O)[O-],-11.2% (inactive),-30.1% (inactive),-18.9% (inactive),0.35% (inactive),-19.1% (inactive),-20% (inactive)
CN1CCC2(CC1)C(=O)N(NC(N)=O)C(=O)C2c1ccccc1 (configuration not stated),15% (inactive),2.15% (inactive),5.7% (inactive),1.2% (inactive),1% (inactive),13.8% (inactive)
CC(C)(C)NC(=S)N/N=C/c1ccccn1,77.2% (active),85.2% (active),90.5% (active),88.3% (active),89.7% (active),89.7% (active)
CC(=O)N1c2ccccc2C(C)(C)C1O (configuration not stated),6.85% (inactive),17.1% (inactive),-3.55% (inactive),-13.7% (inactive),-12.4% (inactive),3.7% (inactive)
CC1CN(CCO)C(C)(C)C1 (configuration not stated),4.6% (inactive),17.8% (inactive),-6.3% (inactive),-12.8% (inactive),-9.2% (inactive),-17% (inactive)
Cc1nn(C23CC4CC(CC(C4)C2)C3)c(C(Cl)Cl)c1Cl,-4.4% (inactive),-7.95% (inactive),2.7% (inactive),-8.75% (inactive),2.05% (inactive),4.7% (inactive)
NC(=O)c1csc([C@@H](O)Cc2ccccc2)n1,-2.25% (inactive),3.5% (inactive),7.5% (inactive),-7.7% (inactive),8.35% (inactive),7.95% (inactive)
CN(C)c1ccc(-c2c3ccc(Cl)cc3nc3ccc(Br)cc23)cc1,-1.3% (inactive),-1.9% (inactive),-18.1% (inactive),-4.3% (inactive),-1% (inactive),-8.9% (inactive)
CSc1ccc([C@@H](O)[C@H](CO)NC(=O)C(Cl)Cl)cc1,72.9% (active),90.2% (active),88.4% (active),31.6% (inactive),74.1% (active),47.6% (inactive)
